Assay outcomes deposited in PubChem BioAssay by several laboratories.
EWS-Fli inh: EWS/Fli transcriptional activity inhibition; A673 NR0B1-luciferase reporter, viability-normalised; inhibition, % at 12.6 µM; 350,000 tested, 0.67% active; AID 651661;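 active means mean inhibition of at least 50% after viability correction, with every replicate also passing that limit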;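 further: firefly luciferase signal divided by Alamar Blue viability fluorescence both relative to DMSO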
TWEAK-Fn14 inh: blocks TWEAK-Fn14 interaction in a reporter cell assay; TWEAK-stimulated Fn14 reporter cells, luciferase luminescence, 8 h; 360,000 tested, 2% active; inhibition, % at 10 µM; in the data active means inhibition above about 50%
TROY NFkB inh: TROY signaling inhibition; 360,000 tested, 0.98% active; inhibition, % at 10 µM; Q293 LMP1-TROYcd NF-kB luciferase reporter, 4 h;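 active means compounds whose plate-normalised and pattern-corrected inhibition of the luciferase reporter signal at the single screening dose is 50% or more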
LGR2 antag: Drosophila LGR2 receptor signaling inhibition | HEK293 LGR2, CRE-luciferase, bursicon-stimulated, 4 h | inhibition, % at 9.99 µM | 380,000 tested, 0.35% active;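 active means drop in luminescence signal, shown as inhibition above about 50% in the replicate tests, limit read from the data, passing the limit was not always enough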;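 further: agonist challenge used bursicon conditioned medium at about half maximal strength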
PAX8 inh HTS: PAX8 transcriptional activity inhibition; RMG-I TPO-luciferase reporter, SteadyGlo, 24 h; inhibition, % at 12.6 µM; 360,000 tested, 1.2% active;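 active means mean replicate inhibition at least 60% with every replicate also reaching 60%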;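 further: luciferase light reporting Pax8 driven TPO promoter activity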
A number is an active result; – = inactive; ? = inconclusive; · = not tested or not shown. A selection: hits, their analogues and other compounds. The true share with any hit is near 2.8%.

SMILES	EWS-Fli inh	TWEAK-Fn14 inh	TROY NFkB inh	LGR2 antag	PAX8 inh HTS
CN1C(=O)c2cc(NC(=O)C3CC3)ccc2OC[C@@H]2O[C@@H](CC(=O)NCc3ccccc3F)CC[C@H]21	–	·	·	–	–
O=C(Cn1ccc2ccccc2c1=O)NCCC(=O)Nc1ccc2c(c1)OCCO2	·	57.2	–	·	–
C[C@H](CO)N1C[C@H](C)[C@@H](CN(C)S(=O)(=O)c2ccc(Cl)cc2)OCCCC[C@H](C)Oc2ccc(NS(=O)(=O)c3ccc(Cl)cc3)cc2C1=O	–	·	·	–	87
N#CC1=C(N)Oc2ccc3ccccc3c2C1c1cccnc1 (configuration not stated)	54.4	–	–	–	–
COc1ccccc1-c1cc2nc(NCCOc3ccccc3)ccn2n1	–	–	–	–	–
C[C@@H]1CN([C@@H](C)CO)C(=O)c2cc(C#CCC3CCCC3)cnc2O[C@@H]1CN(C)S(=O)(=O)c1cccs1	–	·	·	–	–
CCCNC(=O)N1C[C@@H](O)COC[C@@H]2O[C@@H](CC(=O)NCc3ccc(Cl)c(Cl)c3)CC[C@H]21	–	·	·	–	–
C[C@H](CO)N1C[C@H](C)[C@H](CN(C)C)OCCCC[C@H](C)Oc2ccc(NS(=O)(=O)c3ccc(F)cc3)cc2C1=O	–	·	·	–	–
O=C(/C=C\Nc1ccc2c(c1)OCO2)c1ccccn1	·	104	75	·	·
COc1cc(/C=N/NC(=O)c2cc(-c3ccccc3)nc3ccccc23)ccc1O	–	–	–	–	–
COc1ccc(NC(=O)Nc2ccc3c(c2)C(=O)N([C@@H](C)CO)C[C@H](C)[C@@H](CN(C)Cc2ccc(Cl)c(Cl)c2)OCCCC[C@@H](C)O3)cc1	–	·	·	–	–
CCSc1ncc(Cl)c(C(=O)Nc2ccc(S(N)(=O)=O)cc2)n1	–	–	–	–	70.4
O=C(Cc1ccccc1)N1CC[C@@H]2[C@H]1c1cc(-c3ccccc3)ccc1N[C@@H]2CO	–	·	·	–	62
COc1cc(-c2noc(C)c2/C=C/c2ccc(OC(C)=O)cc2)cc(OC)c1OC	64	52	–	–	69
N=P(N1CCOCC1)(N1CCOCC1)C12CC3CC(CC(C3)C1)C2	·	81	·	·	·
Cc1ccc(NC2Sc3ccccc3NC2=O)cc1 (configuration not stated)	–	56.0	–	–	–
COc1cc(C(=O)NN=C2c3ccccc3-c3ccccc32)cc(OC)c1OC	59	·	·	–	–
C[C@H](CO)N1C[C@H](C)[C@@H](CN(C)S(=O)(=O)c2ccc(Cl)cc2)OCCCC[C@H](C)Oc2ccc(NS(=O)(=O)c3ccc(F)cc3)cc2C1=O	–	·	·	–	84
O=C(NCC1CCCO1)c1ccc(NC(=O)c2ccc(Br)cc2)cc1 (configuration not stated)	–	–	–	–	–
O=C(NCC[C@@H]1CC[C@@H](NC(=O)c2cccnc2)[C@@H](CO)O1)Nc1ccc(C(F)(F)F)cc1	–	·	·	–	–
O=C(C[C@@H]1C[C@@H]2c3cc(NC(=O)NC4CCCC4)ccc3O[C@@H]2[C@@H](CO)O1)NCc1ccc(Oc2ccccc2)cc1	–	·	·	–	–
COc1ccc(CN(C)C[C@@H]2OCCCC[C@@H](C)Oc3ccc(NC(=O)Nc4ccc(C(F)(F)F)cc4)cc3C(=O)N([C@H](C)CO)C[C@@H]2C)cc1	–	·	·	·	–
O=C(C[C@H]1CC[C@@H]2NC[C@@H](O)COC[C@H]2O1)NC1Cc2ccccc2C1	–	·	·	–	–
CCOCCC(=O)Nc1ccc2c(c1)c(=O)n(C)n2C/C=C/c1ccccc1	60	–	–	–	–
C=CCn1c(C)cc(C(=O)COC(=O)[C@@H](NC(=O)c2ccccc2Cl)C(C)C)c1C	–	54	–	?	–
SMILES	EWS-Fli inh	TWEAK-Fn14 inh	TROY NFkB inh	LGR2 antag	PAX8 inh HTS
CC(=O)NC1CC2CCCC(C1)N2S(=O)(=O)c1cccc(F)c1 (configuration not stated)	·	104	–	·	–
Cc1ccc(NC(=O)Cc2ccc(Cl)cc2)cc1S(=O)(=O)N1CCCCCC1	–	–	–	–	–
O=C(C[C@H]1CC[C@@H](NC(=O)C2CCC2)[C@@H](CO)O1)NCC1CC1	–	·	·	–	–
O=C(/C=C/c1ccccc1)Nc1ncn[nH]1	–	70	–	–	·
CCn1c(SCC(=O)Nc2nc(-c3ccc(C)cc3)cs2)nnc1-c1ccccc1O	·	–	50	·	·
COc1ccc(NC(=O)CSc2nc(O)cc(=O)n2-c2ccccc2)cc1	–	–	–	–	–
CCCN1CNC(=S)N(Cc2ccccc2)C1	·	–	–	–	–
C[C@@H]1CCCCO[C@@H](CN(C)Cc2ccc3c(c2)OCO3)[C@@H](C)CN([C@H](C)CO)C(=O)c2cc(NS(=O)(=O)c3ccc(Cl)cc3)ccc2O1	–	·	·	–	–
COc1cc(NC(=O)COc2ccc(Cl)cc2)ccc1-c1cc2ccccc2oc1=O	–	59	–	–	–
CCCC[C@@H]1CNCCN1CCc1cc(C(F)(F)F)cc(C(F)(F)F)c1	–	–	–	–	–
O=C1/C(=C/c2ccc3c(c2)OCO3)SC(=S)N1CCC(=O)N(CCO)c1ccccc1	–	–	–	–	–
CCOC(=O)c1ccc(Nc2cc(C)nc(-c3ccccc3)n2)cc1	–	–	70.7	–	–
C=CCN1Cc2ccccc2[C@H]2OC(c3ccc(OCCCO)cc3)=N[C@@]2(CC=C)C1=O	–	·	·	·	–
